The source of these data is PubChem BioAssay (NCI).

“And” between values parts separate entries of the source, which are not always exact repeats. Equal entries are not always repeated. The panel holds about 79,000 compounds, 15% with a hit somewhere; the sample as a whole holds those more often. A number with no mark means an inactive call. The source made the active and inactive calls. Rule as the data show it: active = growth inhibition above about 70%; inactive = the rest.

A short description of the assay: NCI Yeast Anticancer Drug Screen. Data for the sgs1 mgt1 strain (AID 161).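 Also: 0% = growth of cultures given vehicle only.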 As to conditions: S. cerevisiae sgs1 mgt1 strain, active compounds read high. How it is done: Growth inhibition of yeast strains with defined genetic alterations is measured as a screen for potential anti-cancer activity. Selected strains with alterations in DNA damage repair or cell cycle control were exposed to compounds and growth inhibition was measured relative to vehicle treated controls. The strain used in this assay is sgs1 mgt1

The mark [1] stands for this setting: at 5.0 µM (retest, dose inferred, filed as 0.5).
The mark [2] stands for this setting: at 50.0 µM (retest, dose inferred, filed as 5.0).

Regarding `COc1ccc2nc3c4c(nccc4c2c1)-c1ncccc1C3=O`, the growth inhibition is, setting by setting: under setting [1], 43%; under setting [2], 97% (active); (at 50.0 µM) 90.8% (active).
With `CN(C)c1ccc2cc3c(cc2c1)Oc1ccccc1N3.[Cl][Zn][Cl]`, the growth inhibition under setting [1] is 37%, the growth inhibition under setting [2] was 94% (active) and the growth inhibition (at 50.0 µM) is 87.8% (active).
As for `CC(C)(C)c1ccc(O)c(Br)c1`, the growth inhibition reads like this: under setting [1], 0%; under setting [2], 2%; (at 50.0 µM) 83.8% (active).
With `CCCCC(CC)CNC(=O)CI` (stereo not given), the growth inhibition is 6% under setting [1] and 73% (active) under setting [2].
With `C/C(=N\NC(=S)N1CCC1)c1ccccn1`, the growth inhibition was 92% (active) under setting [1], 99% (active) under setting [2] and 87.8% (active) (at 50.0 µM).
Taken in the same sequence, the figures for `Oc1ccc2ccccc2c1N=Nc1ccccn1` were 19%, 96% (active) and 97.3% (active).
On to `CCOS(=O)(=O)CC(C)(C)C`, for which the growth inhibition was 8% under setting [1] and 59% under setting [2].
With `S=C(SSC(=S)N1CCOCC1)N1CCOCC1`, the growth inhibition by setting is: under setting [1], 99% (active); under setting [2], 99% (active); (at 50.0 µM) 99.2% (active).
On to `C/C(=N\NC(=S)N(C)C)c1ccccn1`, for which the growth inhibition is, setting by setting: under setting [1], 93% (active); under setting [2], 99% (active); (at 50.0 µM) 88.6% (active).
As for `CCCCCCCCCCCCCCCC[N+]1(C)CCCC1c1cccnc1` (stereo not given), the growth inhibition under setting [1] is 99% (active), the growth inhibition under setting [2] was 99% (active) and the growth inhibition (at 50.0 µM) is 40.8%.
As for `O=C1C=CC(=O)N1c1cc(Cl)c(Cl)cc1Cl`, the growth inhibition reads like this: under setting [1], 101% (active); under setting [2], 100% (active).
With `NC(=S)N/N=C/c1ncccc1O`, the growth inhibition under setting [1] is -63%, the growth inhibition under setting [2] is -30% and the growth inhibition (at 50.0 µM) is 7.55%.
`Clc1ccc(/C=N/N=C/c2ccc(Cl)cc2)cc1`: the growth inhibition (at 50.0 µM) is -42.2% and -19.6%.
Consider `CC(O)C(O)C(O)C(O)CO` (stereo not given), for which the growth inhibition (at 50.0 µM) is -15.2% and -4.65%.
On to `CC(C)(N)CCC(=O)O`, for which, where the note is “at 50.0 µM”, the growth inhibition was 12.6% and -1.85%.
As for `O=C1CCCCC1C(O)c1ccc([N+](=O)[O-])cc1` (stereo not given), under “at 50.0 µM”, the growth inhibition is 10.7% and -2.35%.
Still for that read-out and setting: in the case of `O=C(O)CSc1ccccc1C(=O)O` it was 1.6% and -35.4%.
The same measure, in the same setting: in the case of `COC(=O)/C(Cc1cccc(OC(C)=O)c1C(=O)OC)=N/O` it was 9.25% and -3.7%; in that of `CC(C)c1ccc(C(=O)O)cc1`, 9.55% and 13.2%.
